From PubChem BioAssay
KB-V1 cytotox: qHTS assay for MDR1-selective chemotherapeutics: Primary screen using the drug-selected MDR subline cells KB-V1. KB-V1 MDR cells viability, CellTiter-Glo, 72 h. AID 1347076, 2019. Potency, µM (series often up to 46.1 µM), usual class: cytotoxic. 400,000 tested, 3.4% active; also: % is scaled to controls: 0 for no effect and ±100 for the full control effect; nearly all actives have a fitted effect of over 60% in size
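KB-V1, DMEM (no phenol red) + 10% FBS; cpd pin-transferred, titration series; 72 h, 37 degrees C; CellTiter-Glo, luminescence. Data normalized, curve-fit.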
KB-3-1 cytotox: qHTS assay for MDR1-selective chemotherapeutics: Primary screen using the parental adenocarcinoma cell KB-3-1. 400,000 tested, 1.4% active. KB-3-1 viability, CellTiter-Glo ATP luminescence, 72 h. Potency, µM (highest dose often 46.1 µM), hits mostly cytotoxic; also: % is scaled to controls: 0 for no effect and ±100 for the full control effect; nearly all actives have a fitted effect of over 60% in size
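Using CellTiter-Glo luminescence, growth of non-resistant KB-3-1 adenocarcinoma cells is assessed 72 h after pin-tool compound addition at 37 °C. Normalized responses across the concentration series yield fitted curves.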
ELG1 DNA repair: qHTS screen for small molecules that inhibit ELG1-dependent DNA repair in human embryonic kidney (HEK293T) cells expressing luciferase-tagged ELG1. Potency, µM (series often up to 46.1 µM), without a hit: top-dose activity change, negative = inhibition, most hits filed as inhibitors. 330,000 tested, 2.3% active. AID 504467, 2011. HEK293T ELG1-luciferase reporter, luminescence, 16 h; DNA damage induced by 5-fluorouridine; also: % is scaled to controls: 0 for no effect and ±100 for the full control effect; nearly all actives have a fitted effect of over 55% in size
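DMSO vehicle served as the neutral condition. Each well held 2,000 cells given 5-fluorouridine plus compound; after 16 hr at 37 °C/5% CO2, ONE-Glo was added and luciferase measured 30 min later.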
MCF10A rerep: A quantitative high throughput screen for small molecules that induce DNA re-replication in MCF 10a normal breast cells. MCF 10A DNA re-replication, Hoechst nuclear intensity, 48 h. Potency, µM (highest dose often 46.1 µM), for inactives: at the highest dose activity, positive = re-replication, actives largely listed as activators. 350,000 tested, 2.9% active; also: % of control where 0% means no effect; nearly all actives have a fitted effect of over 50% in size
SW480 rereplic: A quantitative high throughput screen for small molecules that induce DNA re-replication in SW480 colon adenocarcinoma cells; 340,000 tested, 1.8% active; Potency, µM (titrated, usually from 46.1 µM), for the others: at the top dose re-replication activation, actives largely listed as activators; SW480 DNA re-replication, Hoechst DNA content imaging, 48 h; AID 624297, 2012; also: % of control where 0% means no effect; nearly all actives have a fitted effect of over 55% in size
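Cells (250 per well) received 23 nL compound or DMSO by pin tool and were kept 48 hr at 37 C, 5% CO2. Nuclei were then stained with Hoechst for 40 min and scanned for DNA content.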
Starred values were filed as active, the others as inactive; i = inactive; ? = inconclusive; . = no result given; ! = not confirmed by another sample; [ ] = dose if it differs, or a comment. Sampled rows, rich in hits. Any-hit rate of the full collection: about 8.1%. Calls follow the shape of the dose curve; as a rule, active = well fitted curve in the direction sought with a large enough effect; inconclusive = small, poorly fitted or top-dose-only effect, or another doubt; inactive = no such curve, though single readings can be large; an effect the other way counts as inactive or inconclusive. Potency is read from the fitted curve at half-maximal effect.

SMILES	KB-V1 cytotox	KB-3-1 cytotox	ELG1 DNA repair	MCF10A rerep	SW480 rereplic
COc1cccc(CN(C)C(=O)CNC(=O)c2ccc3c(c2)OCO3)c1OC	?	i	1.7%	0.6%	-9.1%
CCCCCCCCCCCCCCCCC(C(=O)O)C(O)(CC(=O)O)C(=O)O (stereo not given)	.	.	.	29.9µM*	0.1%
Cc1nn(-c2ccccc2)c(Cl)c1/C=C1\SC(=S)NC1=O	i	i	?	10.3µM*	20.6µM*
CN(C)c1nc(N/N=C/c2ccccc2O)nc(Nc2ccc(F)cc2)n1	?	?	?	10.3µM*	5.8µM*
CCOC(=O)C1CCCN(C(=O)c2cc3c(C)nc4ccccc4c3o2)C1 (stereo not given)	13µM*	i	?	19.8%	-1.1%
CCCCOC(=O)NC1CCc2cc(OC)c(OC)c(OC)c2-c2ccc(SC)c(=O)cc21 (stereo not given)	0.291µM*	0.146µM*	.	?	?
O=C(NCCCn1ccnc1)c1cn(-c2ccccc2)nc1-c1ccccc1	i	i	.	-13.3%	2.3%
Cc1cc(C)cc(Nc2c3c(nc4ncnn24)CCC3)c1	2.06µM*	i	-3.7%	?	?
CC1C2(C)OCC(C#N)(C(=N)O2)C1(C#N)C#N (stereo not given)	.	.	0.5%	.	.
O=C(CCCCCNC(=O)c1ccccc1Br)N=Nc1c(O)[nH]c2ccccc12	i	i	9.2µM*	-2.5%	-35.9%
CC(C)[C@H](Nc1ccc(C(F)(F)F)cc1[N+](=O)[O-])C(=O)O	i	i	4.9%	0.4%	-2.3%
O=C(CN1CCSC1=NCc1ccccc1)c1ccc(Cl)cc1	16.4µM*	i	5.8%	-2.6%	-75.2%
COc1ccc2c(c1)C=C/C2=C/c1ccc(N(C)C)cc1	i	i	.	.	.
CCOC(=O)[C@@H](C)N(Cc1ccc(OC)cc1)S(=O)(=O)N(Cc1ccccc1)[C@H](C(=O)OC)C(C)C	9.2µM*!	?	3.5%	?	1.7%
CCCCNC(=O)c1cc2c(=O)n3cccc(C)c3nc2n1C	.	.	-9.2%	.	.
CC1(C)CC(=O)C2=C(C1)N(c1ccccc1)C(N)=C(C#N)C2c1ccccc1 (stereo not given)	i	i	-11.1%	6.8%	-1.6%
CCN1C(=O)[C@H]2[C@@H](c3ccc(C(F)(F)F)cc3)N[C@]3(CCCN(Cc4ccccc4)C3=O)[C@H]2C1=O	i	i	.	.	.
COc1ccccc1CNS(=O)(=O)c1ccc(N2CCCC2)cc1Br	i	?	?	21.3%	-30.8%
CCOc1ccc(-n2c(-c3ccccc3)c[n+]3c2CCCCC3)cc1	?	10.3µM*	?	2.8%	-14.4%
COc1cccc(OCCCn2cc(/C=C3/C(=N)N4C=C(C)SC4=NC3=O)c3ccccc32)c1	i	i	1.1%	8.2µM*	6.7%
O=C(Cc1ccc(Cl)cc1)Nc1ccc(-c2cc3ccccc3oc2=O)c(Cl)c1	2.31µM*	1.3µM*	?	2.31µM*	7.31µM*
C/C(CC(=O)Nc1ccc(Cl)c(C(F)(F)F)c1)=N\NC(=O)c1ccccc1O	18.4µM*	?	-11.0%	?	107.3%
O=C(N/N=C/c1ccc(Cl)cc1)c1n[nH]c2c1CCCC2	1.3µM*	4.61µM*	?	?	?
Cc1ccc(CSC2=NS(=O)(=O)c3ccccc32)cc1	i	i	.	.	.
CC1=C(C(=O)N(C)C)CC(CC(=O)NC(c2ccccc2)c2ccccc2)C(=O)N1CCCN1CCCC1=O (stereo not given)	i	?	.	.	.
O=C(Nc1ccccc1)Nc1ccc(C(=O)N2CCCC2)cc1	?	?	?	18.4%	?
CCOCCCNC(=O)c1cc2c(=O)n3cccc(C)c3nc2n1C	i	?	-4.6%	?	0.651µM*
Clc1ccc2nc(-c3cccc(SC4CCCCC4)c3)c(NCc3ccccc3)n2c1	i	i	?	?	-2.2%[9.22 µM]
